Source: PubChem BioAssay
A3G deaminase = inhibitors of human APOBEC3G DNA deaminase. Q9HC16. recombinant A3G, ssDNA deamination FAM/TAMRA fluorescence. inhibition, % at 20 µM. 0.28% of 330,000 active;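 active = inhibition of at least 40% at 20 µM, with no more than 30% in the related APOBEC3A deaminase screen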;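 note: plate controls were DMSO wells with A3G for no effect and wells lacking A3G enzyme for full effect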
LANA-H2A inh = blocks KSHV LANA binding to histone H2A/H2B. cell-free LANA-H2A/H2B peptide, fluorescence polarization. 0.6% of 320,000 active. AID 2629. Q9QR71. inhibition, % (concentration not given with the values); in the data active = inhibition mostly above about 10%, no sharp cut-off; inactive = mostly below about 6.7%
Target sequence (Q9QR71 whole entry, looked up): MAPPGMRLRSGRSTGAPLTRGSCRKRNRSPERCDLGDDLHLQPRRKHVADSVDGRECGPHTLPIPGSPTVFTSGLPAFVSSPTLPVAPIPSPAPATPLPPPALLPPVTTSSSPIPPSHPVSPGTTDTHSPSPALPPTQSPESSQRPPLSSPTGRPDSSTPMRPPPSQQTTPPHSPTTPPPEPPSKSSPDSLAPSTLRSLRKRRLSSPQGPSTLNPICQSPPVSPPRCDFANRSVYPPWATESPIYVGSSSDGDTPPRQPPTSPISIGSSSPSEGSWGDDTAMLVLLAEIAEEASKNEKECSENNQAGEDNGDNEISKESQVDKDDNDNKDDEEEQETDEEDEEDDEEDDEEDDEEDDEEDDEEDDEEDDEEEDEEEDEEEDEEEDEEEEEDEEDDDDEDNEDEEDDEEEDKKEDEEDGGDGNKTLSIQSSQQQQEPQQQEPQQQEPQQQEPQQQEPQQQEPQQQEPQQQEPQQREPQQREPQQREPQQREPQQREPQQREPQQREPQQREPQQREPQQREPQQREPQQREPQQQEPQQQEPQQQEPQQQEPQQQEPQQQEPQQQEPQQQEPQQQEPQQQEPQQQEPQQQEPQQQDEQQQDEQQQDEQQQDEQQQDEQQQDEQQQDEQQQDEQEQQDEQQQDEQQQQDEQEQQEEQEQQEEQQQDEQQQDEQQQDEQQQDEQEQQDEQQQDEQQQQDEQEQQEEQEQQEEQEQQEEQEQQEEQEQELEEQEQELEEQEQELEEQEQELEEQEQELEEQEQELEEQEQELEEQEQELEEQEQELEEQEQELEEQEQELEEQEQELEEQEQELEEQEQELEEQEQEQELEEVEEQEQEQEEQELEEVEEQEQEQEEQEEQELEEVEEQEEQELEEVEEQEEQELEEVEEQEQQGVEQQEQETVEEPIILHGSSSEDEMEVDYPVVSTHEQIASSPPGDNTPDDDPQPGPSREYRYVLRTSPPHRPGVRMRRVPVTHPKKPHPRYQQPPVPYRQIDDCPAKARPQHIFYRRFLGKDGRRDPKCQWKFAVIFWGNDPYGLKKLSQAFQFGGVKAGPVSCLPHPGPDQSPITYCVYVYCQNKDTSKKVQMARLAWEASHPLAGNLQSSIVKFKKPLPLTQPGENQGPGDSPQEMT
A3A deaminase = human APOBEC3A DNA deaminase inhibition. P31941. recombinant A3A, FAM/TAMRA ssDNA deamination fluorescence. inhibition, % at 20 µM. 0.41% of 330,000 active. AID 493011;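 active = at least 40% inhibition at 20 µM here, with at most 30% in a related deaminase screen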;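 note: plate controls were A3A with DMSO for no effect and wells lacking A3A enzyme for full effect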
HDAC3 inh = blocks human histone deacetylase 3. O15379. recombinant HDAC3, fluorogenic peptide/trypsin coupled, fluorescence. inhibition, % at 8.3 µM. 0.15% of 320,000 active; in the data active = inhibition above about 26%, passing the limit was not always enough; inconclusive = no clear call, values can overlap the other calls
A3G conf = APOBEC3G (human) deaminase inhibition, confirmed. shares compounds with A3G deaminase. recombinant A3G ssDNA deaminase, UDG/FAM-TAMRA fluorescence. inhibition, % at 20 µM. 72% of 890 active. AID 493152;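 active = inhibition reaching a set limit in any replicate at 20 µM, the limit being 80% of the first screen's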
UDG A3G counter = E. coli UDG inhibition in APOBEC3G counter-screen | AID 504715 | shares compounds with A3G deaminase | 710 tested, under 10 active | inhibition, % at 20 µM | UDG counterscreen, FAM/TAMRA oligo fluorescence;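 active = compounds giving 40% or more inhibition at 20 µM in any one of the three replicates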;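 note: plate controls were DMSO wells with UDG and oligo for no effect and DMSO wells lacking both for full effect; inhibitors lower the FAM signal released by uracil excision and alkaline cleavage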
* hit, by the source's call; ? = inconclusive; . = not tested or not shown. The list is not random: actives were taken first. Their share in the collection is about 1.4%.

SMILES	A3G deaminase	LANA-H2A inh	A3A deaminase	HDAC3 inh	A3G conf	UDG A3G counter
CCCCCCCCn1c2c(c(=N)c3ccccc31)CCC2	-6	.	0	.	.	.
Cc1ccc(NNC(=O)c2ccno2)c(C)c1	46*	0	-5	3	-1	-5
CCC(C)c1ccc(OCc2ccc(C(=O)O)o2)cc1 (stereo not given)	-9	7	-3	-4	.	.
COc1ccc(N2C(=O)N3[C@@H]4c5ccccc5OC[C@@H]4[C@@H](c4ccccc4)[C@@]3(C)C2=O)cc1	-6	-4	-3	-4	.	.
O=C(Nc1ccc(Cl)cc1Cl)c1cccc(N2C(=O)C=CC2=O)c1	53*	2	8	22	59*	-3
CC(C)(O)C1Cc2cc(/C=C/C(=O)O)c(O)cc2O1 (stereo not given)	82*	.	0	.	94*	-2
COc1cccc(OCc2cc(/C=N/NC(=O)c3ccn[nH]3)ccc2OC)c1	46*	-2	1	.	1	.
O=C(Nc1ccc(Cl)cc1Cl)c1ccc2c(c1)OCCO2	-6	2	-4	5	.	.
O=C(CSc1cn[nH]n1)Nc1cccc(C(=O)O)c1	62*	2	-1	14	87*	-7
COc1ccc(C2CC(c3ccccc3C)n3nc(N)nc3N2)cc1 (stereo not given)	-2	-6	1	3	.	.
O=C1NN=C(CSc2n[nH]c(=S)s2)CS1	67*	2	1	24	67*	2
CSC1=NSC2=NC(=O)/C(=C/c3coc4ccccc4c3=O)C(=N)N12	.	0	.	-1	.	.
O=C(CSc1ncccn1)N1CCN(C(=O)CSc2ncccn2)CC1	-4	5	-3	-3	.	.
CCOc1ccc(-n2ccnc2SCC(=O)Nc2cc(C)on2)cc1	-1	4	2	-13	.	.
O=C(CSc1ccc([N+](=O)[O-])cc1)Nc1cccc(S(=O)(=O)Nc2ccccc2F)c1	44*	-1	-3	22	23*	-5
CCOC(=O)c1c(C)[nH]c(C(=O)OCC(=O)Nc2cc(C)nn2-c2ccccc2)c1C	-8	-5	4	6	.	.
CCn1ncc(/C=N\NC(=O)c2ccc3c(c2)c(C)c(C)n3Cc2ccccc2)c1C	70*	0	-3	?	0	-4
O=C(CN(C(=O)c1csnn1)c1cccc2ccccc12)NCc1ccccc1	-5	4	-3	4	.	.
O=[N+]([O-])c1ccc(N2CCN(C(=S)c3cccc([N+](=O)[O-])c3)CC2)cc1	66*	1	1	-2	70*	-2
Cc1ccc(/C=C2/SC(=O)N(CC(=O)N3CCOCC3)C2=O)s1	1	-4	4	-3	.	.
O=C(O)c1ccccc1C(=O)Nc1n[nH]c(=S)s1	64*	4	2	?	44*	-2
COC(=O)c1sc(=S)n(-c2cccc(Cl)c2)c1N	54*	4	2	3	30*	-3
Cn1cccc1CC(=O)NNC(=O)Nc1cccc(Cl)c1	-4	-2	-5	-2	.	.
Cn1nc(CC(=O)NC2CCCCCCCCCCC2)c2ccccc2c1=O	1	-4	4	11	.	.
O=[N+]([O-])c1ccc(N2CCN(c3ccc(O)cc3)CC2)cn1	47*	4	2	2	13	.
SMILES	A3G deaminase	LANA-H2A inh	A3A deaminase	HDAC3 inh	A3G conf	UDG A3G counter
COCCn1c(Cc2ccccc2)nnc1SC(C)C(=O)NC1CC1 (stereo not given)	-6	3	-2	1	.	.
CN(C)C(CNC(=O)CSc1nc2sc3c(c2c(=O)n1C)CCCC3)c1ccccc1 (stereo not given)	-2	-2	-1	2	.	.
O=C(Cc1ccc(Cl)cc1)Nc1cccc(S(=O)(=O)Nc2ccccc2F)c1	-2	9	0	2	.	.
CC(C)(C)C(=O)CNS(=O)(=O)c1ccc(S(=O)(=O)NC2CC2)cc1	0	1	0	-13	.	.
CCOC(=O)C1(CCOC)CCN(C/C=C/c2ccccc2OC)CC1	.	1	.	-6	.	.
COc1cccc(/C=N/n2c(-c3n[nH]c4c3CCC4)n[nH]c2=S)c1OC	62*	1	1	.	70*	-3
CCCCNS(=O)(=O)CCNCc1ccco1	5	.	3	.	.	.
CS(=O)(=O)N1CCN(C(=O)c2cc(-c3cccs3)nc3ccccc23)CC1	-5	0	-5	-51	.	.
Cc1cc(NC(=S)Nc2cccnc2)ccc1Br	-13	4	-4	3	.	.
C#CCn1c(CCNC(=O)c2ccco2)nc2ccccc21	-5	-4	2	0	.	.
COc1ccc(N2C(=O)/C(=C/c3cccs3)NC2=S)cc1	60*	1	1	12	39*	4
COC(=O)[C@H](C)NC(=O)c1cc2c(cn1)[nH]c1ccccc12	50*	-1	0	4	77*	-2
O=C(NNC(=S)NC(=O)c1ccccc1[N+](=O)[O-])c1ccccc1	-6	7	-1	5	.	.
Cc1cc(-c2n[nH]c(=S)n2CC(C)C)cs1	49*	-8	1	-4	66*	-5
O=C(O)c1ccc(-n2c(-c3ccc(Br)cc3)n[nH]c2=S)cc1	44*	-2	-6	3	65*	-2
CCC(C)(C)c1nnc(NC(=O)C2CCN(C(=O)c3ccco3)CC2)s1	67*	-5	3	1	80*	-2
O=C(Nc1ccc(F)c(Cl)c1)c1ccc2c(=O)n3c(nc2c1)CCCCC3	-3	0	-1	-5	.	.
Cc1ccc(C(=O)NNC(=S)NC(=O)COc2ccccc2)cc1	53*	-1	-4	.	50*	-4
CCCCn1c(N)c(-c2nc3ccccc3o2)c2c([N+](=O)[O-])nn(CC)c(=O)c21	-7	-2	2	1	.	.
CCCCn1c(SCC(=O)NC(=O)Cc2ccccc2)nc2ccccc2c1=O	-6	1	-4	-5	.	.
CCN(CC)S(=O)(=O)c1ccc2c(c1)nc(SCC(=O)N1CCOCC1)n2-c1ccccc1OC	44*	5	7	6	0	.
COc1ccc(N(CC(=O)NCCSC2CCCCC2)S(=O)(=O)c2ccccc2)c(OC)c1	-4	12	-5	0	.	.
COc1cccc(CN2CCN(Cc3[nH]c4ccccc4c3C)CC2CCO)c1 (stereo not given)	51*	4	-2	-5	-8	-8
O=C1CCC(C(=O)Nc2cccc(S(=O)(=O)Nc3ccccc3F)c2)=NN1	73*	1	5	5	63*	3
CCCc1cc(-c2n[nH]c(=S)n2CC)cs1	43*	2	-5	2	79*	-5
COc1ccc(CN(CCN(C)C)c2ccccn2)cc1	0	-14	-1	-2	.	.
O=S(=O)(c1ccc(N2CCN(CCO)CC2)nc1)N1CCCCC1	42*	4	4	3	0	.
